Data as given in PubChem BioAssay (NCI).
About 83,000 compounds went through this panel and 20% of them were active in at least one assay; those are over-represented in the sample as a whole.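 Percent growth is the endpoint: 0 to 100 indicates growth inhibition (40 means 60% inhibition), 0 means no net growth, and negative values indicate cell death.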 Values without a mark were called inactive. The source made the active and inactive calls. The calls were made as follows: active = growth percent below 10; inactive = the rest.

system: MDA-MB-231 breast; assay: NCI-60 one-dose screen, 48 h (100 = growth as untreated, 0 = no growth, -100 = all killed); conditions: 10 µM unless noted

**Q.** NC(=S)Nc1cccc(NC(N)=S)c1 was tested. Which growth did it give?
**A.** 89.7%

**Q.** Which growth does the source give for O=C(/C=C/c1ccc(O)c(O)c1)NC1CCOC1O (stereo not given) here?
**A.** 99.1%

**Q.** For CCN1C(=O)/C(=N\N=C(/C)c2ccc3c(c2)Nc2ccccc2S3)c2cc(Cl)ccc21, which growth is on record?
**A.** 66.8%

**Q.** With S=C(NCCc1ccccc1)Nc1ccc(OCc2nc3ccccc3[nH]2)cc1 as the compound, how does the growth read?
**A.** 109%

**Q.** For COc1ccc(-c2nc(SC(C)C)nc(NCCc3c[nH]c4ccccc34)c2C#N)cc1, which growth is on record?
**A.** 26.6%

**Q.** For S=C(Nc1ccccc1)Nc1ccc(OCc2nc3ccccc3[nH]2)cc1, which growth is on record?
**A.** 37%

**Q.** CC1(C)CC[C@]2(C(=O)Nc3ccc(Br)cc3)CC[C@]3(C)C(=CCC4[C@@]5(C)C[C@@H](O)[C@H](O)[C@@](C)(CO)C5CC[C@]43C)C2C1 (stereo not given in full) was tested. Which growth did it give?
**A.** -43.3% (active)

**Q.** For CC12CC[C@@H]3[C@]4(C)COC(c5c(F)cccc5F)O[C@@H]4CC[C@@]3(C)[C@@H]1CC(C1=CCOC1=O)O2 (stereo not given in full), which growth is on record?
**A.** 36.5%

**Q.** For Cc1ccc(Cc2cnc(NC(=O)c3ccc(/C=C4\SC(=S)N(C)C4=O)cc3)s2)cc1, which growth is on record?
**A.** 41.4%

**Q.** CC(=O)Nc1ccc(-n2cnc3cc(-c4ccc(O)cc4)ccc32)cc1C(F)(F)F was tested. Which growth did it give?
**A.** 42.7%

**Q.** How did the growth turn out when Cn1cc(NC(=O)c2cc(NC(=O)c3ccc(/C=C/c4ccccc4)cc3)cn2C)cc1C(=O)NCCCN1CCOCC1 was run?
**A.** -19.9% (active)

**Q.** CN(C)CCCNC(=O)c1cc(NC(=O)c2cc(NC(=O)c3ccc(/C=C/c4ccccc4)cc3)cn2C)cn1C was tested. Which growth did it give?
**A.** 65.6%

**Q.** Which growth does the source give for CC(=O)OC[C@@]1(C)C2CC[C@]3(C)C(CC=C4C5CC(C)(C)CC[C@]5(C(=O)Nc5ccc(Br)cc5)CC[C@]43C)[C@@]2(C)C[C@@H](OC(C)=O)[C@@H]1OC(C)=O (stereo not given in full) here?
**A.** 62.3%

**Q.** How did the growth turn out when COc1ccc(NC(=O)Cn2c(O)c(N=Nc3ccc(S(N)(=O)=O)cc3)c3ccccc32)cc1 was run?
**A.** -22.1% (active)

**Q.** S=C(Nc1ccc(OCc2nc3ccccc3[nH]2)cc1)NC1CCCCC1 was tested. Which growth did it give?
**A.** 100%

**Q.** Which growth does the source give for Cc1ccc(NC(=O)[C@]23CCC(C)(C)CC2C2=CCC4[C@@]5(C)C[C@@H](O)[C@H](O)[C@@](C)(CO)C5CC[C@@]4(C)[C@]2(C)CC3)cc1 (stereo not given in full) here?
**A.** -8.63% (active)

**Q.** With O=S(=O)(Nc1cccc(-n2cnc3cc(-c4ccc(O)cc4)ccc32)c1)C1CC1 as the compound, how does the growth read?
**A.** 42.4%

**Q.** For Cn1cc(-c2nnc(N)nc2-c2c[nH]c3ccccc23)c2cccnc21, which growth is on record?
**A.** 48.5%

**Q.** Which growth does the source give for CN(C)c1ccnc(CNCCSC2(c3ccc(C(F)(F)F)cc3)c3ccccc3CCc3ccccc32)c1 here?
**A.** -54.6% (active)

**Q.** How did the growth turn out when N/N=C(\N)c1c(N)nc(=S)[nH]c1-c1ccc(Cl)cc1Cl was run?
**A.** 94.9%

**Q.** With COc1ccc2[nH]cc(-c3nnc(N)nc3-c3c[nH]c4ncc(Br)cc34)c2c1 as the compound, how does the growth read?
**A.** 73.4%

**Q.** Which growth does the source give for COc1cc(C2CC(c3cc(OC)c(OC)c(OC)c3)=NN2c2ccccc2)ccc1OCc1ccc(C)cc1 (stereo not given) here?
**A.** 102%

system: RXF 393 renal; assay: as above; conditions: 10 µM unless noted

**Q.** How did the growth turn out when C=C1CCC2C3(C)COC(c4cc(F)cc(F)c4)OC3CCC2(C)C1CC(O)C1=CCOC1=O (stereo not given) was run?
**A.** 56.4%

**Q.** Which growth does the source give for CC(=O)Nc1ccc(C(=O)NC(=S)Nc2ccc(S(N)(=O)=O)cc2)cc1 here?
**A.** 93.2%

**Q.** With COc1cc(C2CC(c3cc(OC)c(OC)c(OC)c3)=Nc3c(N)nc(N)nc3N2)ccc1Oc1nc(NCCO)nc(N2CCOCC2)n1 (stereo not given) as the compound, how does the growth read?
**A.** 105%

**Q.** CC1=C(C(=O)c2ccccc2)C(c2cccc(Cl)c2Cl)n2c(nc3ccccc32)N1 (stereo not given) was tested. Which growth did it give?
**A.** 42.8%

**Q.** For CN1CCc2c(sc3ncnc(N/N=C/c4ccc(Cl)cc4Cl)c23)C1, which growth is on record?
**A.** -41.8% (active)

**Q.** O=C(COc1ccc(NC(=O)Nc2ccc(Cl)c(Cl)c2)cc1)N=Nc1c(O)[nH]c2ccc(Br)cc12 was tested. Which growth did it give?
**A.** -54.3% (active)

**Q.** Which growth does the source give for Cn1cc(NC(=O)c2cc(NC(=O)c3ccc(C#Cc4ccccc4)cc3)cn2C)cc1C(=O)NCCCN1CCOCC1 here?
**A.** -4.28% (active)

**Q.** With COCOc1cc2oc(C(=O)N[C@@H](Cc3ccccc3)C(O)C(=O)NCc3ccccc3)c(C)c(=O)c2cc1OCOC (stereo not given in full) as the compound, how does the growth read?
**A.** -23.7% (active)

**Q.** Cc1ccc(C(=O)CSc2nc3ccc(C)cc3c(=O)n2-c2ccc(F)cc2)cc1 was tested. Which growth did it give?
**A.** 30.5%

**Q.** With CC(C)c1ccc2c(N)c(C(=O)Nc3ccc(C(F)(F)F)cn3)sc2n1 as the compound, how does the growth read?
**A.** 74.5%

**Q.** How did the growth turn out when CN(C)CCn1c2ccccc2c2nc3ccc([N+](=O)[O-])cc3nc21 was run?
**A.** 10.1%

**Q.** With COc1cc2c(c(OC)c1OC)C(=O)CC(c1cccc(NC(=O)c3cc(NC(=O)[C@H](CO)NC(=O)OC(C)(C)C)ccc3Cl)c1)O2 (stereo not given in full) as the compound, how does the growth read?
**A.** 46.8%

**Q.** For Cc1cccc(NC(=O)[C@]23CCC(C)(C)CC2C2=CCC4[C@@]5(C)C[C@@H](O)[C@H](O)[C@@](C)(CO)C5CC[C@@]4(C)[C@]2(C)CC3)c1 (stereo not given in full), which growth is on record?
**A.** -49% (active)

**Q.** For CC(=O)Nc1ccc(-n2cnc3ccc(-c4ccc(O)cc4)cc32)cc1, which growth is on record?
**A.** 10.9%

**Q.** With NC(=S)Nc1cccc(NC(N)=S)c1 as the compound, how does the growth read?
**A.** 104%

**Q.** How did the growth turn out when O=C(/C=C/c1ccc(O)c(O)c1)NC1CCOC1O (stereo not given) was run?
**A.** 125%

**Q.** How did the growth turn out when CCN1C(=O)/C(=N\N=C(/C)c2ccc3c(c2)Nc2ccccc2S3)c2cc(Cl)ccc21 was run?
**A.** 65.9%

**Q.** S=C(NCCc1ccccc1)Nc1ccc(OCc2nc3ccccc3[nH]2)cc1 was tested. Which growth did it give?
**A.** 122%

**Q.** With COc1ccc(-c2nc(SC(C)C)nc(NCCc3c[nH]c4ccccc34)c2C#N)cc1 as the compound, how does the growth read?
**A.** -20.3% (active)

**Q.** For S=C(Nc1ccccc1)Nc1ccc(OCc2nc3ccccc3[nH]2)cc1, which growth is on record?
**A.** 75.1%

**Q.** How did the growth turn out when CC1(C)CC[C@]2(C(=O)Nc3ccc(Br)cc3)CC[C@]3(C)C(=CCC4[C@@]5(C)C[C@@H](O)[C@H](O)[C@@](C)(CO)C5CC[C@]43C)C2C1 (stereo not given in full) was run?
**A.** -64.5% (active)

**Q.** CC12CC[C@@H]3[C@]4(C)COC(c5c(F)cccc5F)O[C@@H]4CC[C@@]3(C)[C@@H]1CC(C1=CCOC1=O)O2 (stereo not given in full) was tested. Which growth did it give?
**A.** 83.8%

**Q.** How did the growth turn out when Cc1ccc(Cc2cnc(NC(=O)c3ccc(/C=C4\SC(=S)N(C)C4=O)cc3)s2)cc1 was run?
**A.** 29.4%

**Q.** Which growth does the source give for CC(=O)Nc1ccc(-n2cnc3cc(-c4ccc(O)cc4)ccc32)cc1C(F)(F)F here?
**A.** 26%

**Q.** How did the growth turn out when Cn1cc(NC(=O)c2cc(NC(=O)c3ccc(/C=C/c4ccccc4)cc3)cn2C)cc1C(=O)NCCCN1CCOCC1 was run?
**A.** -3.75% (active)

**Q.** How did the growth turn out when CN(C)CCCNC(=O)c1cc(NC(=O)c2cc(NC(=O)c3ccc(/C=C/c4ccccc4)cc3)cn2C)cn1C was run?
**A.** 25%

**Q.** For CC(=O)OC[C@@]1(C)C2CC[C@]3(C)C(CC=C4C5CC(C)(C)CC[C@]5(C(=O)Nc5ccc(Br)cc5)CC[C@]43C)[C@@]2(C)C[C@@H](OC(C)=O)[C@@H]1OC(C)=O (stereo not given in full), which growth is on record?
**A.** 72.8%

**Q.** With COc1ccc(NC(=O)Cn2c(O)c(N=Nc3ccc(S(N)(=O)=O)cc3)c3ccccc32)cc1 as the compound, how does the growth read?
**A.** 82.7%

**Q.** With S=C(Nc1ccc(OCc2nc3ccccc3[nH]2)cc1)NC1CCCCC1 as the compound, how does the growth read?
**A.** 147%

**Q.** Which growth does the source give for Cc1ccc(NC(=O)[C@]23CCC(C)(C)CC2C2=CCC4[C@@]5(C)C[C@@H](O)[C@H](O)[C@@](C)(CO)C5CC[C@@]4(C)[C@]2(C)CC3)cc1 (stereo not given in full) here?
**A.** -38.6% (active)

**Q.** For O=S(=O)(Nc1cccc(-n2cnc3cc(-c4ccc(O)cc4)ccc32)c1)C1CC1, which growth is on record?
**A.** 4.76% (active)

**Q.** Cn1cc(-c2nnc(N)nc2-c2c[nH]c3ccccc23)c2cccnc21 was tested. Which growth did it give?
**A.** 71.1%

**Q.** For CN(C)c1ccnc(CNCCSC2(c3ccc(C(F)(F)F)cc3)c3ccccc3CCc3ccccc32)c1, which growth is on record?
**A.** -88.3% (active)

**Q.** For CC1=C(C(=O)OC(C)C)C(c2cccc(O)c2)NC(=S)N1 (stereo not given), which growth is on record?
**A.** 110%

**Q.** N/N=C(\N)c1c(N)nc(=S)[nH]c1-c1ccc(Cl)cc1Cl was tested. Which growth did it give?
**A.** 115%

**Q.** For COc1ccc2[nH]cc(-c3nnc(N)nc3-c3c[nH]c4ncc(Br)cc34)c2c1, which growth is on record?
**A.** 79.2%

**Q.** With COc1cc(C2CC(c3cc(OC)c(OC)c(OC)c3)=NN2c2ccccc2)ccc1OCc1ccc(C)cc1 (stereo not given) as the compound, how does the growth read?
**A.** 101%

**Q.** With O=C(N/N=C/c1ccc(-c2ccc(O)cc2)o1)c1[nH]c2ccc(Br)cc2c1-c1ccccc1 as the compound, how does the growth read?
**A.** -10% (active)
